Test results: PubChem BioAssay AID1159580 (chemical genetic matrix, 2015)
In all, about 5,500 compounds went through this assay and about 2,000 (36%) were called active. About 18% were inconclusive and are not listed. Cut-off read from the data, not from the text of the source: active = normalized growth mostly below about 0.91 (no sharp cut-off); inconclusive = no clear call, values can overlap the other calls; inactive = mostly above about 0.92. The list shows a part of the results.

Test: chemical genetic growth profiling, strain panel (AID 1159580);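 note: tested at 20 µM; growth read once vehicle control cultures reached saturation at 30 °C; 1 = growth at the plate median or of vehicle wells; lower values mean less growth of the strain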
Settings: S. cerevisiae deletion strains, growth OD
[1] = locus YDL101C, strain DUN1, hits give low values
[2] = locus YHR030C, strain SLT2, hits give low values

Measured: normalized growth

O=[N+]([O-])c1cc(C(F)(F)F)ccc1-n1ccc(-c2cccs2)n1
inactive: locus YAR019C, strain CDC15, hits give low values 0.953 | locus YBL105C, strain PKC1, hits give low values 0.952 | locus YBR135W, strain CKS1, hits give low values 0.948 | locus YBR136W, strain MEC1, hits give low values 0.954 | locus YBR160W, strain CDC28, hits give low values 0.956 | locus YDL017W, strain CDC7, hits give low values 0.955 | locus YDL028C, strain MPS1, hits give low values 0.958 | [1] 0.959 | locus YDL108W, strain KIN28, hits give low values 0.951 | locus YDL132W, strain cdc53, hits give low values 0.96 | locus YDL214C, strain PRR2, hits give low values 0.88 | locus YDR052C, strain DBF4, hits give low values 0.951 | locus YDR054C, strain cdc34, hits give low values 0.95 | locus YDR226W, strain ADK1, hits give low values 0.952 | locus YDR477W, strain SNF1, hits give low values 0.879 | locus YER123W, strain YCK3, hits give low values 0.846 | locus YER133W, strain GLC7, hits give low values 0.846 | locus YFL009W, strain cdc4, hits give low values 0.952 | locus YFL029C, strain CAK1, hits give low values 0.952 | locus YFR003C, strain YPI1, hits give low values 0.951 | locus YFR019W, strain FAB1, hits give low values 0.945 | locus YFR028C, strain CDC14, hits give low values 0.952 | locus YGR040W, strain KSS1, hits give low values 0.882 | locus YGR052W, strain FMP48, hits give low values 0.933 | locus YGR092W, strain DBF2, hits give low values 0.754 | locus YHR079C, strain IRE1, hits give low values 0.87 | locus YHR082C, strain KSP1, hits give low values 0.968 | locus YHR205W, strain SCH9, hits give low values 0.913 | locus YIL147C, strain SLN1, hits give low values 0.957 | locus YJL095W, strain BCK1, hits give low values 0.863 | locus YJL128C, strain PBS2, hits give low values 0.897 | locus YJL157C, strain FAR1, hits give low values 0.84 | locus YJR016C, strain ILV3, hits give low values 0.958 | locus YJR066W, strain TOR1 (second series), hits give low values 0.839 | locus YJR066W, strain TOR1, hits give low values 0.889 | locus YKL048C, strain ELM1, hits give low values 0.914 | locus YKL067W, strain YNK1, hits give low values 0.88 | locus YKL101W, strain HSL1, hits give low values 0.875 | locus YKL193C, strain SDS22, hits give low values 0.957 | locus YKL203C, strain TOR2, hits give low values 0.919 | locus YLR133W, strain CKI1, hits give low values 0.88 | locus YLR403W, strain SFP1, hits give low values 0.804 | locus YML070W, strain DAK1, hits give low values 0.87 | locus YMR001C, strain CDC5, hits give low values 0.947 | locus YMR205C, strain PFK2 (second series), hits give low values 0.896 | locus YMR277W, strain FCP1, hits give low values 0.958 | locus YNL006W, strain LST8, hits give low values 0.956 | locus YNL020C, strain ARK1, hits give low values 0.861 | locus YNL161W, strain CBK1, hits give low values 0.949 | locus YNL183C, strain NPR1, hits give low values 0.92 | locus YNL207W, strain RIO2, hits give low values 0.947 | locus YNL222W, strain SSU72, hits give low values 0.965 | locus YNL307C, strain MCK1 (second series), hits give low values 0.862 | locus YOL078W, strain AVO1, hits give low values 0.952 | locus YOL136C, strain PFK27, hits give low values 0.883 | locus YOR061W, strain CKA2, hits give low values 0.827 | locus YOR119C, strain RIO1, hits give low values 0.932 | locus YOR231W, strain MKK1, hits give low values 0.886 | locus YOR329C, strain SCD5, hits give low values 0.947 | locus YPL031C, strain PHO85, hits give low values 0.872 | locus YPL153C, strain RAD53, hits give low values 0.92 | locus YPL204W, strain HRR25, hits give low values 0.885 | locus YPL209C, strain IPL1, hits give low values 0.959 | locus YPL256C, strain CLN2, hits give low values 0.864 | locus YPR025C, strain CCL1, hits give low values 0.95 | locus YPR106W, strain ISR1, hits give low values 0.954 | locus YPR111W, strain DBF20, hits give low values 0.936 | strain NNK1, hits give low values 0.926 | strain TSCII, hits give low values 0.955
active: [2] 0.76 | locus YLR113W, strain HOG1, hits give low values 0.789

FC(F)(F)c1ccnc(-n2ccc(-c3cccs3)n2)n1
inactive: locus YAL013W, strain DEP1, hits give low values 0.94 | locus YBR229C, strain ROT2, hits give low values 0.964 | locus YCL061C, strain MRC1, hits give low values 0.926 | [1] 0.916 | locus YDR150W, strain NUM1, hits give low values 0.987 | locus YEL061C, strain CIN8, hits give low values 0.946 | locus YGR078C, strain PAC10, hits give low values 0.973 | locus YGR229C, strain SMI1, hits give low values 0.972 | locus YHR087W, strain rtc3, hits give low values 1.01 | locus YJR043C, strain POL32, hits give low values 0.963 | locus YJR075W, strain HOC1, hits give low values 0.964 | locus YKL190W, strain CNB1, hits give low values 0.952 | locus YLR058C, strain SHM2 (second series), hits give low values 0.982 | locus YML094W, strain GIM5, hits give low values 0.887 | locus YMR219W, strain ESC1, hits give low values 0.995 | locus YMR263W, strain SAP30, hits give low values 0.955 | locus YNL128W, strain TEP1, hits give low values 0.953 | locus YNL153C, strain GIM3, hits give low values 0.955 | locus YNL322C, strain KRE1, hits give low values 0.994 | locus YNR030W, strain Alg12, hits give low values 0.891 | locus YPL055C, strain LGE1, hits give low values 0.881 | locus YPL241C, strain CIN2, hits give low values 0.9
active: [2] 0.457 | locus YLR039C, strain RIC1, hits give low values 0.733 | locus YLR085C, strain ARP6, hits give low values 0.528 | locus YLR262C, strain YPT6, hits give low values 0.795 | locus YNL298W, strain CLA4 (second series), hits give low values 0.815 | locus YOL006C, strain TOP1, hits give low values 0.64 | locus YPR135W, strain CTF4, hits give low values 0.535
